A short description of assay [1]: E. coli DRC41 culture turbidity changes, primary screen, E. coli filamentation inducer project, strain DRC41, OD650, 48 h (AID 1152).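 Also: E. coli MC1000 strain DRC41 lacking acrAB efflux pump and sulA.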 The settings on record: E. coli DRC41 (acrAB sulA), higher = more signal, called active from +8 up or from −8 down.
A short description of assay [2]: small-molecule binders of probe aLefty1, primary screen, biochemical, small-molecule microarray, 635/667 nm fluorescence (AID 1153).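 Also: score merges spot fluorescence with signal-to-noise ratio from the scanned slide images.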 As to conditions: higher = more signal.
Assay [3] can be described thus: PSAC antagonists in infected red cells, primary screen, cell-based, P. falciparum Indochina, OD700, 1 h (AID 1154). The settings on record: P. falciparum Indochina infected RBC osmotic lysis, higher = more signal, called active from +8 up or from −8 down.
A short description of assay [4]: PSAC antagonists in infected red cells, primary screen, cell-based, P. falciparum Indochina, OD700, 2 h (AID 1155).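 Also: lysis reports solute entry through the parasite surface anion channel PSAC; channel blockers reduce lysis of infected cells.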 The settings on record: P. falciparum Indochina infected erythrocytes, osmotic lysis OD700; higher = more signal, called active from +8 up or from −8 down.
A short description of assay [5]: osmotic lysis modulators in infected erythrocytes, primary screen, PSAC antagonist project, cell-based, P. falciparum Indochina, OD700, 3 h (AID 1156). The settings on record: higher = more signal, called active from +8 up or from −8 down.
Assay [6] can be described thus: PSAC antagonists in infected red cells, primary screen, cell-based, P. falciparum Indochina, OD700, 18 h (AID 1157). The settings on record: P. falciparum Indochina infected erythrocytes, osmotic lysis OD700, 18 h; higher = more signal, called active from +8 up or from −8 down.
Assay [7] is described as follows: modulators of S6 phosphorylation in cells, primary screen, cell-based, A549, cytoblot, luminescence, serum-stimulated (AID 1158).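 Also: serum-stimulated A549 lung adenocarcinoma cells; signal is phosphorylated S6 detected by cytoblot immunostaining with HRP secondary.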 The settings on record: A549 phospho-S6 cytoblot, 5 h, higher = more signal.
Assay [8] has as its target NADPH oxidase 2 (Homo sapiens) (UniProt P04839). The assay can be described thus: NOX2-dependent H2O2 signal modulators, primary screen, NOX inhibitor project, cell-based, HEK293-NOX2, PMA-stimulated, Amplex Red fluorescence (AID 1159). Also: test concentration not given here. As to conditions: 45 min, higher = more signal, called active from +8 up or from −8 down.
The target of assay [9] is NADPH oxidase 4 (Homo sapiens) (UniProt Q9NPH5). The assay can be described thus: NOX4-dependent H2O2 signal modulators, primary screen, NOX inhibitor project, cell-based, HEK293-NOX4, tetracycline-induced, Amplex Red fluorescence (AID 1160). As to conditions: 45 min, higher = more signal, called active from +8 up or from −8 down.
The target of assay [10] is NADPH oxidase 5 (Homo sapiens) (UniProt Q96PH1). The assay can be described thus: NOX5-dependent H2O2 signal modulators, primary screen, NOX inhibitor project, cell-based, HEK293-NOX5, Amplex Red fluorescence (AID 1161). As to conditions: HEK293-NOX5, ionomycin, 45 min, higher = more signal.
A short description of assay [11]: A549 cell viability effects, profiling panel, calcein-AM fluorescence, 48 h, basal (AID 1162). Also: test concentration not given here. The settings on record: higher = more signal.
The nature of assay [12]: adipocyte viability effects, profiling panel, cell-based, 3T3-L1 adipocytes, calcein-AM fluorescence, 48 h, basal (AID 1163). Also: test concentration not given here. As to conditions: 3T3-L1 adipocytes viability, higher = more signal.
Assay [13] can be described thus: HepG2 cell viability effects, profiling panel, calcein-AM fluorescence, 48 h, basal (AID 1164). Also: test concentration not given here. As to conditions: higher = more signal.
Assay [14] can be described thus: MM1S cell viability effects, profiling panel, calcein-AM fluorescence, 48 h, basal (AID 1165).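 Also: viability of MM1S multiple myeloma cells under basal unstimulated conditions; test concentration not given here.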 As to conditions: higher = more signal.
Assay [15] can be described thus: basal RPMI8226 viability, no added stimulus, profiling panel, cell-based, calcein-AM fluorescence, 48 h, PK04 Diversity Set (AID 1166).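 Also: cells grown under basal conditions without added stimulus; test concentration not given here.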 The settings on record: RPMI8226 myeloma viability, higher = more signal.
The nature of assay [16]: basal HepG2 mitochondrial membrane potential changes, profiling panel, cell-based, JC-1 fluorescence, 24 h, 100 nL compound (AID 1167). Also: test concentration not given here. As to conditions: higher = more signal.
The nature of assay [17]: basal 3T3-L1 adipocyte mitochondrial potential changes, profiling panel, cell-based, JC-1 fluorescence, 3T3-L1 adipocytes, 24 h, 100 nL compound (AID 1168). Also: test concentration not given here. The settings on record: JC-1 mitochondrial fluorescence, higher = more signal, called active from +8 up or from −8 down.
Assay [18] can be described thus: basal RPMI8226 mitochondrial membrane potential changes, profiling panel, cell-based, JC-1 fluorescence, 24 h, 100 nL compound (AID 1169). Also: test concentration not given here. As to conditions: RPMI8226 myeloma, JC-1 mitochondrial potential fluorescence, higher = more signal.
Assay [19] can be described thus: basal MM1S mitochondrial membrane potential changes, profiling panel, cell-based, JC-1 fluorescence, 24 h, 100 nL compound (AID 1170). Also: test concentration not given here. As to conditions: higher = more signal.
A short description of assay [20]: A549 lung cancer cell viability effects, profiling panel, resazurin fluorescence, 24 h, PK04 Diversity Set (AID 1171). Also: test concentration not given here. The settings on record: higher = more signal, called active from +8 up or from −8 down. For orientation: Alamar Blue is a resazurin reagent that responds to reducing activity.

The source of these data is PubChem BioAssay.

The structures appear in SMILES notation. Calls of active or inactive are those of the source.

Chain of NADPH oxidase 5 (Homo sapiens) (Q96PH1 whole entry, looked up): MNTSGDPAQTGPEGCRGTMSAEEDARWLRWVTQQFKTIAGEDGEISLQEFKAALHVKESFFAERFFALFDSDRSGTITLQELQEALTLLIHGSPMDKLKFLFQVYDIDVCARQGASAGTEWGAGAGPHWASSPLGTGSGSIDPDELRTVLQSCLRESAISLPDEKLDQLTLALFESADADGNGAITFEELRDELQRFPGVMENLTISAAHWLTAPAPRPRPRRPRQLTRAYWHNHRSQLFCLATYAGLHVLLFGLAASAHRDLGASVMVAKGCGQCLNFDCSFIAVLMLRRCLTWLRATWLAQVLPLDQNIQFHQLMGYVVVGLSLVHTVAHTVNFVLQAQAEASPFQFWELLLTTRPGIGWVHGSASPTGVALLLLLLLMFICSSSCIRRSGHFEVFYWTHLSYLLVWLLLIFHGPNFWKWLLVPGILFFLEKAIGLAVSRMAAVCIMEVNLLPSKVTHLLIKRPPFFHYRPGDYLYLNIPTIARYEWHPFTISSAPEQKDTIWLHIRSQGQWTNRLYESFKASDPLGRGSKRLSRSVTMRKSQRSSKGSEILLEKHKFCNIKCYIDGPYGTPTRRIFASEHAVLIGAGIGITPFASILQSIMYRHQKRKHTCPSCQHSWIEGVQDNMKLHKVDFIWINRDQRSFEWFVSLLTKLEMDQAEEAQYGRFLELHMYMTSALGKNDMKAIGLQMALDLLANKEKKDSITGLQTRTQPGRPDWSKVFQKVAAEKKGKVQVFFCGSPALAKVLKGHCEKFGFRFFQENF
Chain of NADPH oxidase 4 (Homo sapiens) (Q9NPH5 whole entry, looked up): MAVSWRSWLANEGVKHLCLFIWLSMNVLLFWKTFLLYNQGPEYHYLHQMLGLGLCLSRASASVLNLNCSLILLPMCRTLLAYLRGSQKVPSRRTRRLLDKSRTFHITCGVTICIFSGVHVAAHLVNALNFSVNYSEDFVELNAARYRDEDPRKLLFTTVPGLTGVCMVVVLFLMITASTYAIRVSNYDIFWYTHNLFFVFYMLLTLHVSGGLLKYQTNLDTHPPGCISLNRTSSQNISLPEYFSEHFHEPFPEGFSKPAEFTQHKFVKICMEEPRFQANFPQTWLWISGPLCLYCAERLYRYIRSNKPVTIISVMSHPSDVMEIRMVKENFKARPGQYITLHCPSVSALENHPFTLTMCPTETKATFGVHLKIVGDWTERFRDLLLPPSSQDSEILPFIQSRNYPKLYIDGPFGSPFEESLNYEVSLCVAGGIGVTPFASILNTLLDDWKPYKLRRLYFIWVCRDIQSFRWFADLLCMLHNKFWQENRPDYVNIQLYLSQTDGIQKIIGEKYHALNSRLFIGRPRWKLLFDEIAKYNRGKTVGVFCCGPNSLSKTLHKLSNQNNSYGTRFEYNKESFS
Chain of NADPH oxidase 2 (Homo sapiens) (P04839 whole entry, looked up): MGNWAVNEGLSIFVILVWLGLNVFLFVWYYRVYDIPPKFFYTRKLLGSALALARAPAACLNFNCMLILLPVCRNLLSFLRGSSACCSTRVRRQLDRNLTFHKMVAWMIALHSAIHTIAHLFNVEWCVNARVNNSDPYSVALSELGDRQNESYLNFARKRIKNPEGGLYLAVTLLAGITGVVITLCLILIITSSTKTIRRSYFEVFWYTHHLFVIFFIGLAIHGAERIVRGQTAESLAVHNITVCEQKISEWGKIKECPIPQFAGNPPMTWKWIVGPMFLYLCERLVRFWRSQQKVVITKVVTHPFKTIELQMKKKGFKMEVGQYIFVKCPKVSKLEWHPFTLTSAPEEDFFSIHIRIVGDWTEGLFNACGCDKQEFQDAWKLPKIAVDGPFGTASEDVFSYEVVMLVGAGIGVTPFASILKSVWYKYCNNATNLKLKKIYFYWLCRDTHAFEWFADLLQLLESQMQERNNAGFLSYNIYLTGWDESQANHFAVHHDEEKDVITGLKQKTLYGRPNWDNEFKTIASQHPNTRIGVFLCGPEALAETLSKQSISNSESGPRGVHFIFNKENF

In the case of `C=C(COC)/C(=C/C[C@H](OC(C)=O)c1ccccc1OCCO)c1cnc2ccccc2c1`, the z-score was -0.0836 (inactive) in assay [1]; 16.9 (active) in [3]; 2.74 (inactive) in [4]; 0.661 (inactive) in [5]; 0.799 (inactive) in assay [6]; -0.177 in assay [7]. The z-score in assay [8] was -1.79 (inactive); in assay [9], -0.0686 (inactive); in assay [10], -0.854; in assay [11], 0.406; in assay [12], -0.309; in [13], -0.738. The z-score was -2.08 in assay [14]; -1.32 in assay [15]; 1.4 in [16]; -1.34 (inactive) in assay [17]; -0.439 in assay [18]; -0.62 in assay [19]. Besides, the z-score in assay [20] was -0.0424 (inactive). The compound further returned a composite z-score in [2] of -0.0779.
With `O=C1OCCC/C=C\[C@H]2OC34C=CCN(CCN5CCOCC5)C(=O)[C@H]3N(CCO)C(=O)[C@@H]4C12` (stereo not given in full), the z-score was 0.216 (inactive) in assay [1]; 0.588 (inactive) in [3]; 0.921 (inactive) in assay [4]; 0.723 (inactive) in [5]; 0.382 (inactive) in [6]; -0.364 in assay [7]. In addition, the z-score is 0.61 (inactive) in assay [8]; -0.342 (inactive) in assay [9]; 0.494 in assay [10]; -1.18 in [11]; 1.72 in assay [12]; -0.615 in assay [13]. Further, the z-score in assay [14] was 1.31; in assay [15], -0.832; in assay [16] it was -0.41; in assay [17], -1.21 (inactive); in assay [18], -0.802; in assay [19], 0.533. Further, in assay [20], the z-score is -1.99 (inactive). The same compound displayed a composite z-score in assay [2] of -0.231.
With `C=C(C)[C@@H]1CC=C(C(O)C2C=CC3C(=O)N(Cc4ccccc4)C(=O)C3N2n2cnnc2)CC1` (stereo not given in full), the z-score was -1.05 (inactive) in assay [1]; 1.48 (inactive) in assay [3]; -0.289 (inactive) in assay [4]; 1.28 (inactive) in assay [5]; -1.38 (inactive) in assay [6]; 1.65 in [7]. Besides, the z-score in assay [8] is -3.5 (inactive); in [9], -2.39 (inactive); in assay [10], -3.6; in assay [11], -0.675; in assay [12], 0.233; in assay [13] it was -1.05. The z-score in [14] is 0.364; in assay [15], -0.176; in [16], -0.458; in assay [17], -0.403 (inactive); in assay [18], 0.666; in assay [19], -2.13. In addition, the z-score in [20] was 0.159 (inactive). In assay [2], the composite z-score was 0.298.
On to `CC(C)NC(=O)[C@@]1(c2ccc([N+](=O)[O-])cc2)CC(=O)N(C(C)C)[C@@H]1c1ccc(CO)cc1`, for which the z-score in assay [1] was 1.58 (inactive); in assay [3] it was 1.93 (inactive); in assay [4] it was -0.672 (inactive); in assay [5], -0.641 (inactive); in assay [6], -0.945 (inactive); in [7] it was 1.31. Further, the z-score was -0.379 (inactive) in [8]; 0.354 (inactive) in assay [9]; 0.0654 in [10]; 1.19 in assay [11]; 0.63 in assay [12]; 0.959 in [13]. Besides, the z-score is 0.385 in assay [14]; 1.38 in assay [15]; 0.763 in assay [16]; 0.481 (inactive) in assay [17]; -1.03 in assay [18]; -0.228 in [19]. For the same compound, the z-score in assay [20] was -1.1 (inactive). The composite z-score in [2] is -0.82.
Take `COCCn1c(C(=O)N2CCCC2)cc2c1C[C@H]1CN(C(=O)c3ccccc3)[C@@](Cc3ccc(OC)cc3)(C(=O)OC)[C@@H]21`: the z-score in assay [1] was 0.223 (inactive); in [3], 2.9 (inactive); in assay [4], -0.51 (inactive); in assay [5], -0.778 (inactive); in assay [6], -1.96 (inactive); in assay [7], 2.69. In addition, the z-score in [8] was 0.121 (inactive); in [9] it was 0.435 (inactive); in [10], -4.54; in assay [11] it was 0.476; in [12], 0.238; in [13] it was 1.35. The z-score was 0.776 in [14]; 0.426 in [15]; 2.71 in assay [16]; 0.0944 (inactive) in assay [17]; 0.00347 in [18]; -0.828 in assay [19]. Also, the z-score in assay [20] is -0.253 (inactive). The composite z-score in assay [2] was 1.15.
Regarding `CC(=O)N1Cc2ccccc2C[C@@]2(N=C(c3ccc(OCCCO)cc3)O[C@H]2c2ccccc2)C1=O`, the z-score in [1] was 1.6 (inactive); in [3] it was 24.1 (active); in assay [4], 8.42 (active); in assay [5], 2.76 (inactive); in assay [6], 0.944 (inactive); in assay [7], 2.14. Also, the z-score is -4.15 (inactive) in [8]; 0.144 (inactive) in [9]; -2.86 in assay [10]; -1.09 in assay [11]; 0.609 in [12]; -1.31 in assay [13]. In addition, the z-score in assay [14] is -2.19; in assay [15], -3.36; in assay [16] it was 1.8; in assay [17] it was 0.234 (inactive); in assay [18], -1.15; in [19], -0.438. Further, the z-score in [20] was -2.8 (inactive). The compound also showed a composite z-score in [2] of 1.29.
In the case of `CCOC1=C2C(c3ccc(C)cc3)N(S(=O)(=O)c3ccc(C)cc3)CC2n2c(=O)n(-c3ccccc3)c(=O)n2C1` (stereo not given), the z-score in assay [1] was -0.346 (inactive); in [3] it was 1.08 (inactive); in assay [4], 1.32 (inactive); in assay [5], 0.458 (inactive); in [6], 0.807 (inactive); in assay [7], -0.0263. In addition, the z-score was 1.22 (inactive) in assay [8]; 0.965 (inactive) in assay [9]; 0.536 in [10]; -0.943 in [11]; -0.334 in [12]; -0.422 in assay [13]. The z-score was -0.255 in assay [14]; -0.546 in assay [15]; 1.53 in assay [16]; 0.497 (inactive) in assay [17]; 0.709 in assay [18]; -1.03 in [19]. In addition, the z-score in assay [20] is -0.629 (inactive). In assay [2], this compound gave a composite z-score of 0.175.
With `COCCOC(=O)N1C(=O)[C@@]2(c3cc(C#Cc4ccc(OC)cc4)ccc31)[C@H](C(N)=O)[C@H]1C(=O)O[C@H](c3ccccc3)[C@H](c3ccccc3)N1[C@@H]2c1ccc(O)cc1`, the z-score was 1.52 (inactive) in assay [1]; 0.429 (inactive) in assay [3]; -0.359 (inactive) in [4]; -0.939 (inactive) in assay [5]; -1.13 (inactive) in [6]; 2.93 in assay [7]. Also, the z-score was -0.0615 (inactive) in [8]; 0.893 (inactive) in assay [9]; 0.128 in assay [10]; 0.363 in [11]; 0.632 in assay [12]; -0.905 in [13]. Moreover, the z-score is 0.152 in assay [14]; -2.22 in assay [15]; -0.933 in [16]; 0.454 (inactive) in [17]; -0.677 in assay [18]; -0.317 in [19]. Also, in assay [20], the z-score was 0.179 (inactive). In assay [2], this compound had a composite z-score of 0.649.
